# According to PubChem BioAssay (EPA / NIEHS):
# Activity calls are given as the source filed them. How the source made its calls: active means hit-call score of the fitted dose curve at least 0.9, where 1 is the maximum; inactive means score below 0.9.
# Read-out: Collagen I, COL1A1 (gene 1277)
# Assay: BSK_MyoF_CollagenI: BioMAP Diversity Plus: MyoF Assay for Collagen I Biomarker Activity (AID 2284238)
# Details: primary human lung fibroblasts
# Protocol: BSK_MyoF is a cell-based, multiplexed-readout assay that uses lung fibroblasts, […], with measurements taken at 24 hours after chemical dosing in a microplate: 96-well plate.BSK_MyoF_CollagenI is an assay component measured in the BSK_MyoF assay. It measures Collagen I antibody related to regulation of gene expression using ELISA technology.Data from the assay component BSK_MyoF_CollagenI was analyzed at the endpoint, BSK_MyoF_CollagenI, in the positive analysis fitting direction relative to DMSO as the negative control and baseline of activity. Using a type of binding reporter, gain or loss-of-signal activity can be used to understand protein changes. To generalize the intended target to other relatable targets, this assay endpoint is annotated to the 'cell adhesion molecules' intended target family, where the subfamily is 'collagen'.
# The levels of cell surface (or secreted, indicated by the prefix "s") biomarker endpoints were measured by ELISA. Overt cytotoxicity to cells in confluent adherent cultures (all systems other than the BT system) was assessed by measuring total protein levels using sulforhodamine B (SRB) staining in parallel cultures at the time of biomarker measurements, indicated as SRB endpoints. For proliferation assays for adherent cell types, individual cell types are cultured at sub-confluence and relative cell numbers quantified by SRB staining at time points optimized for each system (48 h: 3C and CASM3C systems; 72 h: BT and HDF3CGF systems; 96 h: SAg system). SRB was performed by staining cells with 0.1% SRB after fixation with 10% TCA and reading wells at 560 nm.Viability and proliferation of PBMC (T cells) was quantified by Alamar Blue reduction for the SAg and BT systems. For PBMC viability (referred to as PBMC Cytotoxicity within the assay endpoint names), cells were plated (75,000/well in a 96-well plate) and then chemical samples added for 1 h before addition of activators, SEB and TSST-1 (20 ng/mL final concentration each). Cells were incubated for 90 h. Then, Alamar Blue (20 uL/well) (Invitrogen, Cat DAL1100) was added for 6 h, and the plates were read with a fluorescence microplate reader at 546/580 nm (excitation/emission). For PBMC proliferation, cells were plated and activated as above but incubated for only 16 h prior to addition of Alamar Blue. Plates were read after 6 h.
SMILES,outcome,AC50
c1ccc2c(c1)ccc1ncccc12,inactive,
CCCCC/C=C\C/C=C\CCCCCCCC(=O)OC,,27.1 µM (active)
C#CC1(O)CC[C@H]2[C@@H]3CCC4=CCCC[C@@H]4[C@H]3CC[C@@]21C (some centres not stated),,22.4 µM (active)
C=CC(=O)OCC(Br)CBr (configuration not stated),,20 µM (active)
O=C(Cl)c1cc(C(=O)Cl)cc(C(=O)Cl)c1,,30.7 µM (active)
CCCCC(CC)COC(=O)c1ccccc1O (configuration not stated),,14.5 µM (active)
C/C=C\C/C=C/CCCCCCCCOC(C)=O,inactive,
COc1ccc2nc(N)sc2c1,inactive,
N#[N+]c1ccc2c(S(=O)(=O)[O-])cccc2c1O,inactive,
CC(C)C(=O)C(C)C,inactive,
C=CC=CC=CCCCCC,inactive,
c1ccc2c(c1)ccc1cc3c(ccc4ccccc43)cc12,inactive,
CC(C)(c1cc(Br)c(OCCO)c(Br)c1)c1cc(Br)c(OCCO)c(Br)c1,,6.65 µM (active)
S=C(NC1CCCCC1)NC1CCCCC1,inactive,
C=CCOc1c(Br)cc(Br)cc1Br,,20 µM (active)
CCCCCCCCCCCCCCCC[N+](C)(C)CC,,0.64 µM (active)
CCCCCCCCc1ccc(Nc2ccc(CCCCCCCC)cc2)cc1,inactive,
O=c1c2ccccc2oc2ccccc12,inactive,
c1ccc(-c2ccccn2)nc1,inactive,
COCc1c(C(C)C)nc(C(C)C)c(/C=C/[C@@H](O)C[C@@H](O)CC(=O)O)c1-c1ccc(F)cc1,,9.2 µM (active)
CCOc1nc(F)cc2nc(S(=O)(=O)Nc3c(Cl)cccc3C(=O)OC)nn12,inactive,
CCCCNc1ccc(NCCCC)c2c1C(=O)c1ccccc1C2=O,inactive,
C=CCOCC(O)CCl (configuration not stated),inactive,
CCO[Si](CCCN=C=O)(OCC)OCC,inactive,
O=C(Nc1ccccc1SSc1ccccc1NC(=O)c1ccccc1)c1ccccc1,inactive,
CC1OC1C1CCC2(C)OC2C1 (configuration not stated),inactive,
O=Nc1ccc(O)cc1,inactive,
